Compound activity: PubChem, The Scripps Research Institute Molecular Screening Center
M1 PAM: positive allosteric modulators of human M1 muscarinic receptor; actives 0.088% (n = 360,000); CHO-K1 hM1, Fluo-8 calcium fluorescence, ACh EC20; 0% = ACh EC20, 100% = maximal ACh; activation, % at 3 µM; in the data active = activation above about 19%, passing the limit was not always enough
Target sequence (P11229 whole entry, looked up): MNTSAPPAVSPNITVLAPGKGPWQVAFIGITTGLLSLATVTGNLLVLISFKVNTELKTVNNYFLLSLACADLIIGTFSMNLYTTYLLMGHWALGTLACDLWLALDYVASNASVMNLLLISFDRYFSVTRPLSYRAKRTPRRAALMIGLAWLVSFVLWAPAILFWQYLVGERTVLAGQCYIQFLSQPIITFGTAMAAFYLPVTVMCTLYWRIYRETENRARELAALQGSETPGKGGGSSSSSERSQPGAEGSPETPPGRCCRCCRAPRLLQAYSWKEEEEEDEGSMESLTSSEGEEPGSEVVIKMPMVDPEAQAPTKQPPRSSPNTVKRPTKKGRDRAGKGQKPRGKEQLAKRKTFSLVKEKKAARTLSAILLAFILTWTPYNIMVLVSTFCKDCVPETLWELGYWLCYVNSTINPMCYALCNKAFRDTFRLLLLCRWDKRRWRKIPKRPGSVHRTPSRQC
CHO-K1 Ca antag: M1 antagonist counterscreen hit in parental CHO-K1 cells; inhibition, % at 3 µM; actives 0.6% (n = 360,000); ATP-induced calcium, Fluo-8 fluorescence;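 active = inhibition above a per-plate cutoff, the plate's mean sample inhibition plus 3 SD, cut at about 24% in these data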;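 note: 0% = DMSO plus EC80 ATP and 100% = DMSO alone without ATP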
CHO-K1 Ca ag: nonselective activator or artifact in parental CHO-K1 cells | Fluo-8 calcium fluorescence; scaled to maximal ATP response, vehicle zero | activation, % at 3 µM | actives 0.48% (n = 360,000) | AID 602248; in the data active = activation above about 15%;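 note: untransfected CHO-K1 host cells lacking M1 receptor as counterscreen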
M1 PAM parental: nonselective activator or artifact in parental CHO-K1 calcium assay. ATP EC20, Fluo-8 calcium fluorescence; 0% at ATP EC20, 100% at ATP max. activation, % at 3 µM. actives 0.02% (n = 360,000);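 active = activation above the run cutoff, the mean activation of all test compounds plus 3 SD, cut at about 40% in these data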;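 note: peak over basal fluorescence ratio in a 140 s read after ATP addition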
M1 antag: blocks human M1 muscarinic receptor. P11229. CHO-K1 hM1, Fluo-8 calcium fluorescence, ACh EC80 antagonist. inhibition, % at 3 µM. actives 1.3% (n = 360,000). AID 588852;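 active = percent inhibition above its own plate's cutoff, namely the mean of that plate's compound wells plus 3 SD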;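 note: peak over basal fluorescence ratio during 140 s after agonist addition; 0% = ACh EC80 plus DMSO and 100% = DMSO alone without agonist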
M1 ag: activates human CHRM1 receptor; P11229; CHO-K1 hM1, Fluo-8 calcium fluorescence, agonist mode; 0% DMSO, 100% acetylcholine EC100; activation, % at 3 µM; actives 0.33% (n = 360,000); AID 588814;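 active = activation above the run's mean compound activation plus 3 SD, cut at about 16% in these data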;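 note: peak over basal fluorescence ratio within a 140 s kinetic read after compound addition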
Numbers without * were called inactive. In the library only some 2.3% were active in any assay of this set; here they are far more common.

SMILES | M1 PAM | CHO-K1 Ca antag | CHO-K1 Ca ag | M1 PAM parental | M1 antag | M1 ag
O=C(OCC(=O)N1CCCC1)c1ccccc1C(=O)c1ccccc1 | -6 | -4 | 0 | -20 | 10 | -8
CCN(C(=O)CSc1nnc(-c2ccc(F)cc2)n1C)C1CCS(=O)(=O)C1 (centres undefined) | 1 | -11 | 1 | 0 | -11 | -9
C=CCNC(=O)c1c(CSc2ccc(Cl)cc2)noc1C(=O)NCc1ccccc1 | 2 | -22 | 1 | 14 | -1 | -4
O=C1[C@H]2C(c3ccccc3)=NN(c3ccccc3)[C@H]2C(=O)N1c1ccccc1 | 6 | -7 | -1 | 6 | -10 | -3
c1csc(CNc2nc(NCC3CCCCC3)c3sccc3n2)c1 | -14 | 23 | 14 | 14 | 24 | 7
O=C(NCC(c1cccs1)N1CCOCC1)c1ccccc1NS(=O)(=O)c1ccc(Cl)c([N+](=O)[O-])c1 (centres undefined) | -20 | 22 | 16* | -7 | 21 | -2
COc1ccccc1CNC(=O)C1Cc2cc(S(=O)(=O)N3CCCCC3)ccc2N1C(C)=O (centres undefined) | 14 | 1 | 0 | 14 | -13 | -2
Nc1c(C(=O)NCc2ccc3c(c2)OCO3)nnn1CC(=O)Nc1ccc(Br)cc1 | 1 | -2 | 1 | 11 | 3 | -2
COc1cccc(CC2(CO)CCCN(C/C=C/c3ccccc3OC)C2)c1 (centres undefined) | -20 | 0 | 5 | 3 | 3 | -12
COc1ccc(Cc2nnc(NC(=O)CSc3ccc(C)cc3)s2)cc1OC | 15 | -22 | 49* | 42* | -7 | 61*
O=S(=O)(c1cc(F)ccc1F)N1CCN(c2ccccn2)CC1 | 1 | 6 | 1 | 12 | -4 | -7
C[C@@]12C(=O)Nc3ccccc3C(=O)N1[C@H]1c3cc(Cl)ccc3OC[C@@H]1[C@@H]2c1ccccc1 | -28 | -12 | 0 | -4 | 33* | -5
Cc1cccc(NC(=S)N(CCCN2CCCC2)Cc2cccn2Cc2ccc(Cl)cc2)c1 | -4 | 0 | 17* | 13 | 11 | 0
CCCCc1nnc(NC(=O)C2CC(=O)N(Cc3ccccc3)C2)s1 (centres undefined) | 0 | 0 | 1 | -3 | 2 | -1
CCOc1ccc(CN2CCCC(CO)(Cc3ccc(F)cc3)C2)cc1 (centres undefined) | -22 | -15 | 2 | 21 | 40* | -8
Cn1cc(CN2CCCC(C(=O)c3ccc(-c4ccccc4)cc3)C2)cn1 (centres undefined) | -13 | -15 | 3 | 19 | -3 | -11
NC1=NC(=O)C(=Cc2ccccc2)S1 | 27* | 5 | 0 | -9 | -6 | 5
O=C(NC1CCN(Cc2ccccc2)CC1)c1ccc(CS(=O)c2ccccc2Cl)o1 (centres undefined) | 2 | -4 | 1 | 5 | -8 | -2
C/C(=N\OCC(=O)Nc1nc2ccccc2s1)c1ccccc1 | 6 | -14 | 1 | 24 | -6 | -2
O=C(Nc1cccc(C(F)(F)F)c1)N1CCC(c2nc(-c3ccc(F)cc3)no2)CC1 | -34 | -1 | 9 | -5 | 65* | -9
CCN1C(=O)CSc2ccc(C(=O)NCCCN3CCOCC3)cc21 | 5 | -13 | 0 | 8 | -6 | -14
CCN(CC)c1ccc(C(=C2C=CC(=[N+](CC)CC)C=C2)c2ccc(N(CC)CC)cc2)cc1 | -7 | 23 | 9 | 11 | 46* | 2
COc1ccc(NC(=O)CN(C)C(=O)c2cc(-c3ccccc3)nc3ccccc23)cc1 | -3 | 0 | 7 | -9 | 15 | -3
CC1(Cc2ccc(Cl)c(Cl)c2)C(=O)Nc2c(Cl)ccc(Cl)c21 (centres undefined) | 13 | -17 | 0 | 26 | -16 | 2
CC1CCN(C(=O)CN(CCc2ccccc2)S(C)(=O)=O)CC1 | 9 | 4 | 0 | -6 | -8 | -6
SMILES | M1 PAM | CHO-K1 Ca antag | CHO-K1 Ca ag | M1 PAM parental | M1 antag | M1 ag
Cn1c(=O)n(-c2cccc(Cl)c2)c(=O)c2c3c(sc21)COC(C)(C)C3 | 11 | 30* | -1 | -7 | -7 | 1
Cn1c(=O)c2c(ncn2CC(=O)Nc2nccs2)n(C)c1=O | 4 | -14 | 0 | 19 | -6 | -3
O=C(CN1CCN(CCOCCO)CC1)N1c2ccccc2Sc2ccc(Cl)cc21 | -21 | -7 | 0 | 14 | 93* | -6
COc1ccc(S(=O)(=O)Nc2ccccc2C(=O)NCc2ccco2)cc1 | 6 | -2 | 1 | 15 | -7 | -3
CC[N+](C)(CC)CCC(c1ccccc1)C1CCCCC1 (centres undefined) | -29 | -8 | 1 | 28 | 100* | -9
CCN(CC)c1ccc2cc(C=O)c(=O)oc2c1 | -18 | 11 | 26* | -5 | 19 | 53*
COc1ccc(OCC(=O)Nc2nccs2)cc1 | 6 | -5 | 17* | 13 | -4 | -4
CSCCC(NC(=O)c1ccc(Cl)cc1Cl)C(=O)NCc1ccccn1 (centres undefined) | 7 | 35* | 0 | 17 | -12 | -3
CC(C)C[C@@H](NC(=O)C1CCC(CNC(=O)[C@@H]2CCCN2C(=O)OC(C)(C)C)CC1)C(=O)O (some centres undefined) | -8 | 6 | 0 | -11 | 101* | 0
CCN(CC)CCNC(=O)c1ccc(NC(=O)c2ccc(Cl)c(S(=O)(=O)N3CCCCCC3)c2)cc1 | -25 | -14 | 0 | 5 | 100* | -7
Cc1cc2c(ncn2Cc2ccccc2)c([N+](=O)[O-])c1C | 11 | -5 | 0 | 19 | -7 | -7
NC(=O)C[N+]1(CC#CC(O)(c2ccccc2)c2ccccc2)CCCC1 | -33 | -8 | 0 | 5 | 92* | -13
Cc1noc(C)c1C(c1ccccc1)S(=O)(=O)c1ccccc1 (centres undefined) | 8 | 28* | 0 | -11 | -12 | -8
CCOc1cc2c3c(c1)C1(C(=O)N3C(C)(C)C=C2C)C(C#N)=C(N)Oc2cc(O)ccc21 (centres undefined) | 8 | 29* | 0 | 3 | -7 | -1
COc1ccc(CCN2C(=O)N[C@@H](CCC(=O)O)C2=O)cc1 | 3 | -6 | 1 | 15 | -10 | -4
CCCCN1C(=O)/C(=C/C=C2/CC(C)(C)CN2C)SC1=S | -18 | 28* | 38* | 2 | 36* | 31*
CCc1nccn1S(=O)(=O)c1ccccc1[N+](=O)[O-] | -1 | 10 | 0 | -20 | 2 | -1
